Seven molecules from PubChem BioAssay (Tox21) can be followed below.

The target of assay [1] is Luciferin 4-monooxygenase (Photinus pyralis) (UniProt P08659). Briefly: qHTS assay to identify small molecule inhibitors of firefly luciferase (AID 1224835). Also: nearly all actives have a fitted effect of over 25% in size. Also: potency is read from the fitted curve at half-maximal effect. Put shortly: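 Biochemical qHTS: compounds run as interplate titrations against purified firefly enzyme, with D-luciferin and ATP each at its KM concentration. Light output recorded by CCD imaging.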
Chain of Luciferin 4-monooxygenase (Photinus pyralis) (P08659 whole entry, looked up): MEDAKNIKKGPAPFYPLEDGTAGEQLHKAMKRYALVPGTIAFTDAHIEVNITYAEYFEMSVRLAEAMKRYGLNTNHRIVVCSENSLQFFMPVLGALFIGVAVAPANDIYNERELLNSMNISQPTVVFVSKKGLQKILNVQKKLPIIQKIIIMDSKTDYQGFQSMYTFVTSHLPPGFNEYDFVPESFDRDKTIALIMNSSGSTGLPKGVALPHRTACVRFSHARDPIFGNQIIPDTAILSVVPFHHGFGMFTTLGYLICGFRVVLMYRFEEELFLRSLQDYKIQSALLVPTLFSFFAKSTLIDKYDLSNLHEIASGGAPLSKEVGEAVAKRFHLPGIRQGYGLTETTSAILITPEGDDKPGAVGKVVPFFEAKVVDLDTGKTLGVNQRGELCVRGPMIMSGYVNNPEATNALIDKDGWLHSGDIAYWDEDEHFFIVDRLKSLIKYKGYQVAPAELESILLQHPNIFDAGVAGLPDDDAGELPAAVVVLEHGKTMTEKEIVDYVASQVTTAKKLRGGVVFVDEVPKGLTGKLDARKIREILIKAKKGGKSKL
In general terms: Quantitative high-throughput screening tests each substance at several concentrations.

The nature of assay [2]: qHTS assay to identify small molecule agonists of the constitutive androstane receptor (CAR) signaling pathway - cell viability counter screen (AID 1224836). Also: nearly all actives have a fitted effect of over 45% in size. Also: potency is read from the fitted curve at half-maximal effect. Put shortly: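 Viability read-out: CellTiter-Fluor fluorescence after 23 h compound exposure at 37 C/5% CO2 in double-stable HepG2-CYP2B6-hCAR cells, with PK11195 present at 0.75 uM final; compounds tested in 15-point titration.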

In assay [3] the target is Nuclear receptor subfamily 1 group I member 3 (Homo sapiens) (UniProt Q14994). Briefly: qHTS assay to identify small molecule antagonists of the constitutive androstane receptor (CAR) signaling pathway (AID 1224838). Also: nearly all actives have a fitted effect of over 40% in size. Also: potency is read from the fitted curve at half-maximal effect. Summed up: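 Compounds were titrated across 15 concentrations onto HepG2 cells double-stably expressing hCAR and a CYP2B6-2.2kb reporter, together with 50 nM CITCO (final). After 24 h at 37 C, luciferase activity was measured by luminescence.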
Chain of Nuclear receptor subfamily 1 group I member 3 (Homo sapiens) (Q14994 whole entry, looked up): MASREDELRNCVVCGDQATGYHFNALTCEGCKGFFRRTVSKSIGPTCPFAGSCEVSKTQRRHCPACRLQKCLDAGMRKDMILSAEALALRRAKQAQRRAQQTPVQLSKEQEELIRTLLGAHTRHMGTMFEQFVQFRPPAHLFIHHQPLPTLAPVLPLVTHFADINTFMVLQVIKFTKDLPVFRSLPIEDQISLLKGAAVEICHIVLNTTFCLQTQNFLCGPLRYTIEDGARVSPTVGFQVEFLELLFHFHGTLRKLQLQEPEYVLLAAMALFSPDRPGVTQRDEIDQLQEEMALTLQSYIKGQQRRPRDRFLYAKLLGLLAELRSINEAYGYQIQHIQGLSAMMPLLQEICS

For assay [4] the target is unchanged. Briefly: qHTS assay to identify small molecule agonists of the constitutive androstane receptor (CAR) signaling pathway (AID 1224839). Also: nearly all actives have a fitted effect of over 15% in size. Also: potency is read from the fitted curve at half-maximal effect. As to activation: % is scaled to controls: 0 for no effect and ±100 for the full control effect. Put shortly: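 Luminescence read-out (ONE-Glo, 30 min, room temperature) from double-stable HepG2-CYP2B6-hCAR cells exposed 24 h to 15-point compound series in presence of 0.75 uM PK11195 final.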
Assay [5] can be described thus: qHTS assay to identify small molecule antagonists of the estrogen related receptor signaling pathway with the pleiotropic PPARgamma coactivator (PGC) from Tox21 10K library (AID 1224841; call rule not given here; also: actives are mostly falling curves and most rising ones were filed inactive; nearly all actives have a fitted effect of over 50% in size; also: potency is read from the fitted curve at half-maximal effect). Put shortly:
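Antagonism in this quantitative HTS is taken from loss of luciferase signal in PGC/ERR cells. Cells (2,000/well) are treated with compounds in DMSO after a 6 h settling period and read by One-Glo luminescence after 18 h.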

Assay [6] can be described thus: qHTS assay to identify small molecule agonists of the estrogen related receptor signaling pathway with the pleiotropic PPARgamma coactivator (PGC) from Tox21 10K library (AID 1224842). Also: potency is read from the fitted curve at half-maximal effect; nearly all actives have a fitted effect of over 15% in size. Put shortly:
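PGC/ERR reporter cell line, 2,000 cells per well, incubated 6 h at 37 C before 23 nL compound in DMSO was added. After 18 h at 37 C, One-Glo luminescence read following 30 min at room temperature.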

Assay [7] in a line: qHTS assay to identify small molecule agonists of H2AX (AID 1224845; active = well fitted activation curve with a large enough effect in the signal ratio in the repeat runs, not every such curve was filed as active; the % refers to the signal ratio; also: potency is read from the fitted curve at half-maximal effect). Put shortly:
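Wild-type CHO-K1 cells, plated overnight, exposed 3hr at 37C to 15 concentrations (0.76% DMSO final). Lysed, then HTRF anti-pH2AX (S139) cryptate and anti-H2AX-d2 antibodies, 24 hr room temperature; 665/620 nm emission read.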

Assay [8] in a line: qHTS assay to identify small molecule agonists of the hypoxia (HIF-1) signaling pathway (AID 1224846; active = well fitted activation curve with a large enough effect in the signal ratio in the repeat runs, not every such curve was filed as active; the % refers to the signal ratio; also: % is scaled to controls: 0 for no effect and ±100 for the full control effect). Put shortly: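 Steps: seed ME-180 HRE-bla cells (2,000/well, 0.5% dialyzed FBS); incubate 5 hrs at 37C; pin-transfer compounds or DMSO; incubate 17 hrs; add LiveBLAzer B/G substrate CCF4-AM; measure reporter activation by FRET.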
Assay [9] in a line: qHTS assay to identify small molecule agonists of H2AX - cell viability counter screen (AID 1224847; calls by dose curve; also: nearly all actives have a fitted effect of over 30% in size; also: potency is read from the fitted curve at half-maximal effect). Put shortly:
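CHO-K1 wt, 1000 cells/well, o/n 37C; cpds 15 conc, 3 h 37C, 0.76% DMSO; CellTiter-Glo, 30 min RT, luminescence.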

A short description of assay [10]: qHTS assay to identify small molecule antagonists of the estrogen related receptor (ERR) signaling pathway from Tox21 library (AID 1224848). Also: nearly all actives have a fitted effect of over 50% in size. Also: potency is read from the fitted curve at half-maximal effect. Summed up:
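ERR reporter cell line (from NTP) seeded 2,000 cells/well, rested 6 h at 37 C/5% CO2, then pin-dosed with compounds in DMSO. After 18 h at 37 C, ONE-Glo added; luminescence read after 30 min at room temperature.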

The nature of assay [11]: qHTS assay to identify small molecule agonists of the estrogen related receptor (ERR) signaling pathway from Tox21 library (AID 1224849; calls by dose curve; also: % is scaled to controls: 0 for no effect and ±100 for the full control effect; nearly all actives have a fitted effect of over 15% in size). Particulars: ERR reporter cell line, ONE-Glo luciferase, 18 h; at 92.4 µM (top of the series) unless noted. Put shortly: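 Agonist signal is luciferase luminescence from an ERR reporter cell line treated 18 h at 37 C with DMSO-dissolved compounds, read 30 min after ONE-Glo addition at room temperature.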

The nature of assay [12]: qHTS RealTime-Glo MT Cell Viability Assay in HepG2 cells - 24 hour (AID 1224867). Also: nearly all actives have a fitted effect of over 50% in size. Also: potency is read from the fitted curve at half-maximal effect. Summed up: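 Real-time, nonlytic viability: 600 HepG2 cells/well mixed with NanoLuc enzyme plus prosubstrate; 5 h settle, compound (DMSO) added by pintool; luminescence monitored over 40 h at 37 C.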
Assay [13] in a line: qHTS RealTime-Glo MT Cell Viability Assay in HEK293 cells - 32 hour (AID 1224868). Also: potency is read from the fitted curve at half-maximal effect; nearly all actives have a fitted effect of over 50% in size. Summed up:
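Cells + reagent dispensed (600 cells/well, HEK293) → 5 h at 37 C/5% CO2 → 23 nL compound in DMSO pinned → 40 h at 37 C → luminescence read at 0, 8, 16, 24, 32, 40 h.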

Assay [14] in a line: qHTS RealTime-Glo MT Cell Viability Assay in HepG2 cells - 40 hour (AID 1224870). Also: nearly all actives have a fitted effect of over 50% in size. Also: potency is read from the fitted curve at half-maximal effect. Put shortly: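 HepG2 cells (600/well) mixed with RealTime-Glo MT reagent, settled 5 h at 37 C/5% CO2 before compound addition. Nonlytic NanoLuc luminescence from viable-cell prosubstrate reduction read repeatedly during 40 h treatment at 37 C.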
Assay [15] is described as follows: qHTS assay to identify small molecule antagonists of the estrogen related receptor signaling pathway with the pleiotropic PPARgamma coactivator (PGC) from Tox21 10K library - cell viability counter screen (AID 1224840; active = well fitted cell-killing curve with a large enough effect in the repeat runs, not every such curve was filed as active; also: % is scaled to controls: 0 for no effect and ±100 for the full control effect; nearly all actives have a fitted effect of over 40% in size). Summed up: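 Step one, plate 2,000 PGC/ERR cells per well; step two, incubate 6 h at 37 C/5% CO2; step three, pin-transfer compounds; step four, incubate 17.5 h; step five, add CellTiter-Fluor and read fluorescence after 30 min.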

The nature of assay [16]: qHTS assay to identify small molecule agonists of the hypoxia (HIF-1) signaling pathway - cell viability counter screen (AID 1224844; calls by dose curve; also: nearly all actives have a fitted effect of over 50% in size; also: potency is read from the fitted curve at half-maximal effect). Put shortly:
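Tox21 10K compounds were added to HRE-bla ME-180 cells (0.5% dialyzed FBS) and incubated 17 hrs at 37C; ATP-based CellTiter-Glo luminescence then reported cell viability in the same wells.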

Assay [17] can be described thus: A CellTox Green Cytotoxicity Assay to monitor cytotoxicity in HEK293 cells - 0 hour (AID 1224869). Also: nearly all actives have a fitted effect of over 50% in size. Also: potency is read from the fitted curve at half-maximal effect. As to Cytotoxicity: % is scaled to controls: 0 for no effect and ±100 for the full control effect. Put shortly:
(§1)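 Cytotoxicity was tracked continuously in HEK293 cells by a DNA-binding dye excluded from viable cells. Compounds were transferred in DMSO 5 h after seeding; fluorescence was recorded at intervals up to 40 h.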

Assay [18] is described as follows: A CellTox Green Cytotoxicity Assay to monitor cytotoxicity in HEK293 cells - 40 hour (AID 1224871). Also: nearly all actives have a fitted effect of over 45% in size. Also: potency is read from the fitted curve at half-maximal effect. Put shortly:
as §1

Assay [19] deals with Thyrotropin receptor (Homo sapiens) (UniProt P16473). Briefly: qHTS assay to identify small molecule agonists of the thyroid stimulating hormone receptor (TSHR) signaling pathway (AID 1224843; calls by dose curve; also: % is scaled to controls: 0 for no effect and ±100 for the full control effect; nearly all actives have a fitted effect of over 45% in size). Put shortly:
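TSHR-HEK293 cells in agonist mode, 30 min room-temperature step, then cAMP measured by competitive HTRF (cAMP-d2 with anti-cAMP cryptate) after 1 h at room temperature. Tested at 15 concentrations in triplicate.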

The nature of assay [20]: qHTS assay to identify small molecule antagonists of the constitutive androstane receptor (CAR) signaling pathway - cell viability counter screen (AID 1224837). Also: % is scaled to controls: 0 for no effect and ±100 for the full control effect; nearly all actives have a fitted effect of over 45% in size. Put shortly:
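Multiplexed cytotoxicity read-out for the CAR antagonist screen: double-stable HepG2-CYP2B6-hCAR cells co-treated with 50 nM CITCO (final) and compound over 15 concentrations, incubated 23 hr, then assessed by CellTiter-Fluor fluorescence.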

Values joined by “and” are separate entries in the source; they are usually repeats but may differ in a detail not shown here. Identical values can stand only once. Values without a mark were called inactive. Records with an inconclusive call do not appear. Active and inactive are the calls of the source. Unless noted, calls follow the shape of the dose curve; as a rule, active = well fitted curve in the direction sought with a large enough effect in the repeat runs; inconclusive = weak or mixed curves; inactive = no such curve, though single readings can be large; an effect the other way counts as inactive or inconclusive.

Chain of Thyrotropin receptor (Homo sapiens) (P16473 whole entry, looked up): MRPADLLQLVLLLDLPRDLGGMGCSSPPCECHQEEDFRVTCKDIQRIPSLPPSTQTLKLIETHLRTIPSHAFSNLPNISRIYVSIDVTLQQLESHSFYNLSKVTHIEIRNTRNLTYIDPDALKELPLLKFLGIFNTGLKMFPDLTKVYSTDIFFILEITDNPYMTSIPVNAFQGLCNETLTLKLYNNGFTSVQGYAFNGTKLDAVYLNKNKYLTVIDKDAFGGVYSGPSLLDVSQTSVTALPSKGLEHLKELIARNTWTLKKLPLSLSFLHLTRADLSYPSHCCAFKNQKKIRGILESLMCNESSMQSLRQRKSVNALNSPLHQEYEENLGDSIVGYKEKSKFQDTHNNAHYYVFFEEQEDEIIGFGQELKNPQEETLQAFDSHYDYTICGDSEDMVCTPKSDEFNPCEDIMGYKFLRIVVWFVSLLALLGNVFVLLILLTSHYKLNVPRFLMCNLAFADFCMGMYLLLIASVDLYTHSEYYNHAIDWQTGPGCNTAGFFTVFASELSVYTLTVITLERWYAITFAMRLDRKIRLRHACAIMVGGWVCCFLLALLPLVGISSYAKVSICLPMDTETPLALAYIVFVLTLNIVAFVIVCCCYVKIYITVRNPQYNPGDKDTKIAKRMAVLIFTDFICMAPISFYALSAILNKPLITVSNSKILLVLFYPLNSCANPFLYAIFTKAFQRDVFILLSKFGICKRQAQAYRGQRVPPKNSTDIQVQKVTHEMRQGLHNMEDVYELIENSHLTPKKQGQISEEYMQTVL

For the molecule `Cc1ccc(CCn2c3c(c4cc(Cl)ccc42)CN(C)CC3)cn1`, the Potency result in assay [1], in [2], in [3], in assay [4], in assay [5] and in assay [7] was “inactive” in each case. Also, the Potency entry in assay [9], in assay [10], in [12] and in [14] was “inactive” in each case. Moreover, the Potency in [6] was 9.44 µM (active); in assay [13] it was 19 µM (active). In addition, in [8], the outcome was inactive. Also, in assay [11], the activity change, positive = activation is 48.3% [at 42.5 µM] (active).
Take `CCN=c1cc2oc3cc(NCC)c(C)cc3c(-c3ccccc3C(=O)OCC)c-2cc1C`: the Potency entry in assay [1], in assay [4] and in [15] was “inactive” each time. Moreover, the Potency in assay [3] is 54.3 µM (active) and 54.5 µM (active); in assay [16], 38.9 µM (active); in assay [9], 7.1 µM (active) and 31.8 µM (active); in assay [10], 108 nM (active) and 122 nM (active); in assay [12], 43.5 µM (active) and 24.5 µM (active); in assay [13], 1.09 µM (active) and 1.38 µM (active). The Potency in assay [17] was 6.89 µM (active) and 6.92 µM (active); in [14] it was 43.5 µM (active) and 21.9 µM (active); in assay [18] it was 7.73 µM (active) and 12.3 µM (active). Moreover, the activity change, positive = activation in [11] is -79.8% and -73.2%.
Regarding `CCCCCCOc1ccc(O)cc1`, the Potency in assay [1] is 35.6 µM (active); in assay [4] it was 27.3 µM (active); in assay [16] it was 54.9 µM (active); in [7] it was 11.3 µM (active); in assay [9], 113 µM (active); in assay [13], 0.0692 µM (active). Moreover, the Potency result in [3], in assay [5], in assay [19], in assay [10], in assay [17] and in assay [14] was “inactive” each time. Besides, in assay [11], the activity change, positive = activation was 0.107%.
Turning to `COc1cc(C=C2CCC/C(=C\c3ccc(O)c(OC)c3)C2=O)ccc1O`, the Potency is 30.9 µM (active) in assay [1]; 11.9 µM (active) in assay [5]; 15.1 µM (active) in [16]; 8.41 µM (active) in assay [10]; 23.9 µM (active) in [13]. For the same molecule, the Potency result in assay [4], in assay [19] and in [17] was “inactive” each time. For the same molecule, in assay [11], the activity change, positive = activation was -63.1% [at 42.5 µM].
For the molecule `CCC(C)(C)c1cc(O)c(C(C)(C)CC)cc1O`, the Potency result in [1], in [20], in [3], in assay [4], in assay [19] and in assay [17] was “inactive” each time. Besides, the Potency in assay [10] is 68.6 µM (active); in assay [13], 30.9 µM (active). In addition, in [11], the activity change, positive = activation was -67.5%.
For the molecule `Cc1nc(Nc2ncc(C(=O)Nc3c(C)cccc3Cl)s2)cc(N2CCN(CCO)CC2)n1`, the Potency entry in assay [1], in assay [4], in assay [5], in assay [19], in assay [16] and in [17] was “inactive” throughout. In assay [18], the Potency entry is “inactive”. The Potency in [2] is 7.5 µM (active); in assay [3] it was 9.44 µM (active); in assay [7] it was 55.2 µM (active); in assay [10], 8.41 µM (active); in [13] it was 30.1 µM (active). Moreover, the result in assay [8] was inactive. Also, the activity change, positive = activation in assay [11] was -44.6% [at 42.5 µM].
On to `CN(C)c1ccc(N=NS(=O)(=O)O)cc1`, for which the Potency is 17.8 µM (active) in assay [1], 25.7 µM (active) in [4] and 40.1 µM (active) in assay [9]. Also, the Potency result in [3], in assay [19], in assay [12], in assay [17], in [14] and in [18] was “inactive” in each case.
